# Pf Dd2 growth = qHTS Primary assay for Inhibitors of Plasmodium falciparum Dd2 growth in vitro. P. falciparum Dd2 growth, SYBR Green, 72 h. Potency, µM (series often up to 28.9 µM), for inactives: at the top dose activity, negative = inhibition, usual class: inhibitors. actives 4.3% (n = 120,000). AID 1347417, 2020; active = well fitted inhibition curve with a large enough effect;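 note: plate controls were DMSO vehicle for no effect and reference drug for full effect; nearly all actives have a fitted effect of over 65% in size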
#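 Readout: SYBR Green fluorescence, 485 nm excitation, 535 nm emission, after ~16 h lysis at 37C. Before that, Dd2-infected red cells (2.5% hematocrit) grew 72 h with compound, 29 uM top final concentration.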
# * hit, by the source's call; i = inactive; [ ] = dose if it differs, or a comment. Shown is part of a subset that was picked to be rich in hits. Potency is the fitted concentration of half-maximal effect.
SMILES,Pf Dd2 growth
O=C(NCCc1ccc(Cl)cc1)c1ccc2c(c1)N(Cc1ccccc1)CCS2,1%
Cc1cn2nc(C(=O)NCc3ccc(C(C)C)cc3)cc2c(N2CCCC2)n1,i
COc1ccc(OC)c(NC(=O)c2noc3c2CCCC3)c1,-14%
Cc1ccc(NC(=O)C2CCN(C(=O)c3ncn4c3COC(c3ccc(F)cc3)C4)CC2)cc1Cl (configuration not stated),-11%
C=Cc1cccc(-c2nccn2-c2cccc(CN)c2)c1,-28%
COc1ccc(OCC(=O)NCC(c2ccc(OC)cc2)N2CCCCC2)cc1 (configuration not stated),8.9µM*
CC(=O)N1CCC(N(Cc2ccco2)C(=O)Nc2ccc(C)c(Cl)c2)CC1,1%
CCc1ccccc1NC(=O)Cn1ccn2nc(-c3ccc(F)cc3)c(CO)c2c1=O,-9%
COc1cccc(-c2ccc(CN3C4CCC3CN(C(=O)Nc3ccccc3F)C4)cc2)c1,i
O=C(CCCc1ccccc1)NCC(=O)N1CCCCCNC(=O)CC1c1ccccc1 (configuration not stated),-6%
CCn1ncc(N2CCC(NC(=O)Cc3cccc(F)c3)CC2)cc1=O,i
COCCNC(=O)C1c2ccccc2C(=O)N(CC(C)C)C12CCCCC2 (configuration not stated),-13%
O=C(CCC1CC1)N1CCC(c2cc(Cc3ccccc3)[nH]n2)CC1,-21%
O=C(CCCn1c(=O)[nH]c2ccccc2c1=O)N1CCN(c2ccccc2)CC1,10µM*
COCCN1CCNc2cc(Nc3cccc(OC)c3)ncc2C1,i
CC(C)C[C@@H]1N[C@H](C(=O)NCc2ccc(C(F)(F)F)cc2)Cc2c[nH]c3cccc1c23,i
Cc1ncoc1C(=O)N1CCCC1C(=O)Nc1cccc(-c2ccc(F)cc2)c1 (configuration not stated),-12%
COc1ccc(-c2cc3c(=O)n(CCNC(=O)c4ccc(F)cc4)ccn3n2)cc1,i
CN(CC1CCOCC1)C(=O)NCc1cccc(F)c1,7%
O=C(CCS(=O)(=O)c1cc(Br)cc2c1N(C(=O)C1CC1)CC2)N1CCN(c2ccc(F)cc2)CC1,7.9µM*
Cc1ccccc1C(CC(=O)NCc1cccnc1)c1ccccc1 (configuration not stated),-11%
Cc1ccc(-n2ncc(C(=O)NCc3ccccn3)c2C2CCN(C(=O)OC(C)(C)C)CC2)cc1C,-3%
COc1ccc(CNC(=O)C(C)Sc2nc(-c3ccccc3)cc(C(F)(F)F)n2)cc1 (configuration not stated),-18%
O=C1N(Cc2ccccc2)CCOC12CCN(Cc1cc(F)ccc1F)CC2,i
CCn1nccc1C(=O)N1CCC(N2C[C@H](O)C[C@H]2C(=O)NC2CCCCC2)CC1,-17%
SMILES,Pf Dd2 growth
COc1ccccc1N1CCN(C(=O)CCS(=O)(=O)c2cc(Br)cc3c2N(C(=O)C2CC2)CC3)CC1,10µM*
O=C(Nc1cccnc1)[C@@H]1C[C@@H](c2ccc(F)cc2)N(Cc2ccccc2)C1,7.1µM*
Cc1ccc(C)c(N2CCN(CCCNC(=O)Cn3c(-c4cccs4)cc4ccccc43)CC2)c1,7.9µM*
CC1=C[C@@H](CNC(=O)C2CCCCC2)[C@H](C(C)C)C[C@H]1Cc1nc2ccccc2n1C,10µM*
N#Cc1ccccc1CN1CCCC(C(=O)NCc2ccccc2)CCNC(=O)CC1 (configuration not stated),i
Cn1nc(C(=O)NCCc2noc(-c3ccncc3)n2)c2ccccc21,-19%
COCC1(CNC(=O)c2ccc(OC)cc2)C[C@@H](O)[C@@H](O)C1 (some centres not stated),9%[44.1 µM]
CC(C)(C)CC(=O)N1CC[C@H]2CC(=O)N(CCN3CCNC3=O)CC[C@H]2C1,-4%[44.1 µM]
COc1ccc2c(c1)CCc1c(C(=O)Nc3cnn(Cc4ccc(Cl)cc4Cl)c3)noc1-2,7.9µM*
CC[C@H]1CN(C(=O)Nc2cccc(C(F)(F)F)c2)CC[C@H]1CC(=O)NCc1ccc(OC)cc1,i
COc1cccc(-c2cccc(-c3nc(C4CCOCC4)nn3CCO)c2)c1,-7%
COCCNC(=O)[C@H]1C[C@H](Oc2ccccc2)CN1C(=O)c1cccc(C)c1,-5%
CCn1cnnc1-c1nn(C)c2c1CN(C(=O)CCC(=O)N1CC(=O)Nc3ccccc31)CC2,-22%
Cc1noc([C@@H]2CN(C(=O)CN3CCCCCC3)C[C@H]2CO)n1,3%
COc1ccc(-c2ccc3c(c2)C(=O)N2C[C@@H](NS(=O)(=O)c4ccc(F)cc4)C[C@H]2C(=O)N3)cc1,-18%
Cc1noc(-c2cccc(F)c2)c1C(=O)NCc1ccc(Cl)cc1,-19%
CNc1ccc(-c2noc([C@@H]3CCCN3Cc3cccc(OC)c3)n2)cn1,-8%[44.1 µM]
COc1ccccc1CC(=O)N1CC[C@@H]2NC(=O)[C@H]3C[C@H](NC(=O)C4CCC4)CN3C(=O)[C@H]21,17%
COC(=O)c1sc(-c2ccccc2)cc1NC(=O)c1cccc(F)c1,i[5.79 µM]

# Screening data: PubChem, National Center for Advancing Translational Sciences (NCATS)
